Results as given in PubChem BioAssay (Tox21).
Several values for one entry are separate records, joined by “and”; a condition that tells them apart may be missing. Identical values can stand only once. Inconclusive results are not listed. Where a call stands in place of a potency, no number is given. Some structures have more than one record in an assay (separate samples or runs), and their calls can disagree. Activity calls are given as the source filed them. Calls come from the whole dose curve; as a rule, active = well fitted curve in the direction sought with a large enough effect in the repeat runs; inconclusive = weak or mixed curves; inactive = no such curve, though single readings can be large; an effect the other way counts as inactive or inconclusive.

Experiments:
[1] = qHTS RealTime-Glo MT Cell Viability Assay in HepG2 cells - 8 hour (AID 1224873); note: nearly all actives have a fitted effect of over 55% in size
How it was run: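 HepG2 cells mixed with RealTime-Glo MT reagents (NanoLuc plus cell-permeant prosubstrate) were seeded at 600 cells/well, incubated 5 h at 37 C/5% CO2, then pinned with compounds in DMSO; nonlytic luminescence tracked viability during 40 h treatment.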

[2] = qHTS RealTime-Glo MT Cell Viability Assay in HEK293 cells - 40 hour (AID 1224874); settings: RealTime-Glo luminescence; max response: stronger effect = lower value; note: nearly all actives have a fitted effect of over 50% in size; note: potency is the fitted concentration of half-maximal effect
How it was run: (§1)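 Viable HEK293 cells reduce a cell-permeant prosubstrate; the product diffuses out and is consumed by NanoLuc in the medium to give light. Compounds went in after a 5 h incubation and plates were read over the treatment course.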

[3] = A CellTox Green Cytotoxicity Assay to monitor cytotoxicity in HEK293 cells - 24 hour (AID 1224875); note: series mostly up to about 77 µM; nearly all actives have a fitted effect of over 45% in size
How it was run: (§2)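 Fluorescence intensity, read at 0, 8, 16, 24, 32 and 40 h of compound treatment, reflected dye binding to DNA of dead HEK293 cells; compounds (23 nL, DMSO) were added 5 h after plating cells with reagent.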

[4] = A CellTox Green Cytotoxicity Assay to monitor cytotoxicity in HepG2 cells - 16 hour (AID 1224876); note: nearly all actives have a fitted effect of over 45% in size; note: potency is the fitted concentration of half-maximal effect
How it was run: (§3)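 Using 1536-well format, dye-containing HepG2 suspension was seeded, allowed 5 h at 37 C/5% CO2, dosed by pintool with compounds, positive and negative controls, and imaged for fluorescence across 40 h.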

[5] = qHTS RealTime-Glo MT Cell Viability Assay in HepG2 cells - 32 hour (AID 1224877); note: nearly all actives have a fitted effect of over 55% in size; note: potency is the fitted concentration of half-maximal effect
How it was run: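 HepG2 suspension premixed with RealTime-Glo reagents is plated at 600 cells per well and left 5 h at 37 C/5% CO2. Compounds in DMSO then go in, and bioluminescence reflecting viable cell number is recorded over 40 h.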

[6] = A CellTox Green Cytotoxicity Assay to monitor cytotoxicity in HepG2 cells - 24 hour (AID 1224878); note: nearly all actives have a fitted effect of over 45% in size; note: potency is the fitted concentration of half-maximal effect
How it was run: as §3

[7] = A CellTox Green Cytotoxicity Assay to monitor cytotoxicity in HepG2 cells - 40 hour (AID 1224879); note: nearly all actives have a fitted effect of over 40% in size; note: potency is the fitted concentration of half-maximal effect
How it was run: as §3

[8] = qHTS RealTime-Glo MT Cell Viability Assay in HEK293 cells - 0 hour (AID 1224880); note: top concentration of the series differs between compounds; nearly all actives have a fitted effect of over 45% in size
How it was run: as §1

[9] = A CellTox Green Cytotoxicity Assay to monitor cytotoxicity in HEK293 cells - 32 hour (AID 1224881); note: nearly all actives have a fitted effect of over 40% in size; note: potency is the fitted concentration of half-maximal effect
How it was run: as §2

[10] = A CellTox Green Cytotoxicity Assay to monitor cytotoxicity in HepG2 cells - 0 hour (AID 1224882); note: nearly all actives have a fitted effect of over 35% in size
How it was run: as §3

SMILES	Potency [1]	max response [2]	Potency [3]	Potency [4]	Potency [5]	Potency [6]	Potency [7]	outcome [8]	Potency [9]	Potency [10]	Potency [2]
CCC[N+]1(C)CCCCC1	inactive	-1.58% (inactive) and 7.15% (inactive) and 0.391% (inactive)	inactive	inactive	inactive and 34.8 µM (active)	inactive	inactive	inactive	inactive	inactive	
COc1ccc(N)cc1	inactive	-4.85% (inactive) [middle of 4 runs]	inactive	inactive and 195 nM (active)	inactive	inactive and 219 nM (active)	inactive and 245 nM (active)	inactive	inactive	inactive	
O=c1[nH]c(=O)n(Cl)c(=O)n1Cl	inactive	3.74% (inactive) and 3.92% (inactive) and 2.88% (inactive)	inactive	inactive	inactive	inactive	inactive	inactive	inactive	inactive	
O=C(O)COc1ccc(Cl)cc1Cl	inactive	5.16% (inactive) [middle of 6 runs]	inactive	inactive	inactive	inactive	inactive	inactive	inactive	inactive	
Nc1ccc(-c2ccc(N)cc2)cc1	inactive	-0.165% (inactive) and -5.77% (inactive) and -8.89% (inactive)	inactive	inactive	inactive	inactive	48.4 µM (active) and inactive	inactive	inactive	inactive	
CCCC[n+]1cccc(C)c1	inactive	7.15% (inactive) [middle of 6 runs]	inactive	inactive	inactive and 55.7 µM (active)	inactive	inactive	inactive	inactive	inactive	
C1CCC(NC2CCCCC2)CC1	inactive	3.03% (inactive) and 3.3% (inactive) and 2.02% (inactive)	inactive	inactive	inactive	inactive	inactive	inactive	inactive	inactive	
Oc1cccc2cccnc12	inactive	-0.234% (inactive)	inactive	inactive and 6.16 µM (active)	inactive and 3.09 µM (active)			inactive	17.5 µM (active) and 6.16 µM (active) and inactive	inactive	13.9 µM (active) and 23.3 µM (active) and 12.7 µM (active)
COP(=O)(OC)C(O)C(Cl)(Cl)Cl (stereo unspecified)	inactive	-4.55% (inactive) and 3.86% (inactive)	inactive	inactive	inactive	inactive	inactive	inactive	inactive	inactive	
CC[n+]1ccccc1	inactive	9.29% (inactive) [middle of 4 runs]	inactive	inactive	inactive and 49.1 µM (active)	inactive	inactive	inactive	inactive	inactive	21.7 µM (active)
CC[N+]1(C)CCCC1	inactive	3.6% (inactive) [middle of 4 runs]	inactive	inactive	inactive	inactive	inactive	inactive	inactive	inactive	21.9 µM (active)
O=[N+]([O-])c1ccccc1O	inactive	3.7% (inactive) and -2.87% (inactive) and 7.99% (inactive)	inactive	inactive	inactive	inactive	inactive	inactive	inactive	inactive	
O=C(O)C(Cl)(Cl)Cl	inactive	1.76% (inactive) and 3.09% (inactive)	inactive	inactive	inactive	inactive	inactive	inactive	inactive	inactive	
CC(=O)O	inactive	1.59% (inactive) [middle of 4 runs]	inactive	inactive	inactive	inactive	inactive	inactive	inactive	inactive	
O=P1(N(CCCl)CCCl)NCCCO1 (stereo unspecified)	inactive	4.44% (inactive) and 0.328% (inactive) and -5.68% (inactive)	inactive	inactive	inactive	inactive	inactive	inactive	inactive	inactive	
